Reference: PubChem BioAssay
The source made the active and inactive calls. Unless noted, the rule behind the calls is not given here.

Columns and labels:
[1] = A549 cell viability effects, profiling panel, calcein-AM fluorescence, 48 h, basal (AID 1162); conditions: higher = more signal; note: test concentration not given here
[2] = adipocyte viability effects, profiling panel, cell-based, 3T3-L1 adipocytes, calcein-AM fluorescence, 48 h, basal (AID 1163); conditions: 3T3-L1 adipocytes viability, higher = more signal; note: test concentration not given here
[3] = HepG2 cell viability effects, profiling panel, calcein-AM fluorescence, 48 h, basal (AID 1164); conditions: higher = more signal; note: test concentration not given here
[4] = MM1S cell viability effects, profiling panel, calcein-AM fluorescence, 48 h, basal (AID 1165); conditions: higher = more signal;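 note: viability of MM1S multiple myeloma cells under basal unstimulated conditions; test concentration not given here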
[5] = basal RPMI8226 viability, no added stimulus, profiling panel, cell-based, calcein-AM fluorescence, 48 h, PK04 Diversity Set (AID 1166); conditions: RPMI8226 myeloma viability, higher = more signal;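 note: cells grown under basal conditions without added stimulus; test concentration not given here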
[6] = basal HepG2 mitochondrial membrane potential changes, profiling panel, cell-based, JC-1 fluorescence, 24 h, 100 nL compound (AID 1167); conditions: higher = more signal; note: test concentration not given here
[7] = basal 3T3-L1 adipocyte mitochondrial potential changes, profiling panel, cell-based, JC-1 fluorescence, 3T3-L1 adipocytes, 24 h, 100 nL compound (AID 1168); conditions: JC-1 mitochondrial fluorescence, higher = more signal, called active from +8 up or from −8 down; note: test concentration not given here
[8] = basal RPMI8226 mitochondrial membrane potential changes, profiling panel, cell-based, JC-1 fluorescence, 24 h, 100 nL compound (AID 1169); conditions: RPMI8226 myeloma, JC-1 mitochondrial potential fluorescence, higher = more signal; note: test concentration not given here
[9] = basal MM1S mitochondrial membrane potential changes, profiling panel, cell-based, JC-1 fluorescence, 24 h, 100 nL compound (AID 1170); conditions: higher = more signal; note: test concentration not given here
[10] = A549 lung cancer cell viability effects, profiling panel, resazurin fluorescence, 24 h, PK04 Diversity Set (AID 1171); conditions: higher = more signal, called active from +8 up or from −8 down; note: test concentration not given here
[11] = HepG2 liver cancer cell viability effects, profiling panel, resazurin fluorescence, 24 h, PK04 Diversity Set (AID 1172); conditions: higher = more signal; note: test concentration not given here
[12] = basal S. cerevisiae growth modulation, no modifier, primary screen, OD600, strain BY4716, 24 h, basal condition (AID 1173); conditions: OD600, 24 h, higher = more signal, called active from +8 up or from −8 down
[13] = MM1S myeloma cell viability, profiling panel, resazurin fluorescence, basal, 24 h, PK04 Diversity Set (AID 1174); conditions: higher = more signal, called active from +8 up or from −8 down;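 note: MM1S multiple myeloma cell line; test concentration not given here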
[14] = biological target: Dihydroorotate dehydrogenase (quinone), mitochondrial (Plasmodium falciparum (isolate 3D7)) (UniProt Q08210); assay: PfDHODH enzyme inhibitors, primary screen, biochemical, C-terminal His tag, absorbance 600 nm (AID 1175); conditions: DCIP absorbance 600 nm, higher = more signal, called active from +8 up or from −8 down;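 note: recombinant parasite enzyme with a five histidine tag at its C terminus; test concentration not given here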
Dihydroorotate dehydrogenase (quinone), mitochondrial (Plasmodium falciparum (isolate 3D7)), sequence (Q08210 whole entry, looked up): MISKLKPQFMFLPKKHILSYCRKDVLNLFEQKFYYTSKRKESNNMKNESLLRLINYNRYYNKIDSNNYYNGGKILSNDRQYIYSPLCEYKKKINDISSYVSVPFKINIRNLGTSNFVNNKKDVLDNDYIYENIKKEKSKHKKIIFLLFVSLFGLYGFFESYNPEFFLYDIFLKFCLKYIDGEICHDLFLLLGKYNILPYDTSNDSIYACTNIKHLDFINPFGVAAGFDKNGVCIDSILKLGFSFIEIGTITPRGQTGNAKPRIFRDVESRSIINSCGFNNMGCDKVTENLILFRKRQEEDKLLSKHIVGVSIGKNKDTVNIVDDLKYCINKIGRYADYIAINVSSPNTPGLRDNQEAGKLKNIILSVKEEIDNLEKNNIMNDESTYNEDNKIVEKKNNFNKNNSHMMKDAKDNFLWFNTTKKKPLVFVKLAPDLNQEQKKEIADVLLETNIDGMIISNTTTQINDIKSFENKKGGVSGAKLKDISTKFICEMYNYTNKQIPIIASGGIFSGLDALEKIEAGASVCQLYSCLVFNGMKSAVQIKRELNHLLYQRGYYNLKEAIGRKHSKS

[15] = P. aeruginosa biofilm formation inhibitors, primary screen, strain PAO1, LB-PBS medium, absorbance 600 nm (AID 1176); note: test concentration not given here; conditions: P. aeruginosa PAO1 growth/biofilm, A600, 12 h; higher = more signal
[16] = S. cerevisiae RM11-1a growth modifiers, primary screen, strain RM11-1a, OD600, basal, 24 h (AID 1177); conditions: OD600, 24 h, higher = more signal, called active from +8 up or from −8 down;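 note: cultures grown under basal conditions with no added stressor; test concentration not given here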
[17] = E. coli acrAB mutant growth effects, primary screen, E. coli filamentation inducers, strain DRC39, OD650, 24 h (AID 1178); conditions: higher = more signal, called active from +8 up or from −8 down;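 note: growth measured as culture turbidity by optical density at 650 nm; test concentration not given here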
[18] = E. coli acrAB mutant growth effects, primary screen, E. coli filamentation inducers, strain DRC39, OD650, 48 h (AID 1179);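 note: screen aims at cell division blockers that make cells filament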; conditions: E. coli DRC39 delta-acrAB growth, higher = more signal, called active from +8 up or from −8 down
[19] = RPMI8226 myeloma cell viability, profiling panel, resazurin fluorescence, basal, 24 h, PK04 Diversity Set (AID 1180); conditions: higher = more signal;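 note: RPMI8826 multiple myeloma cell line at 5000 cells per well; test concentration not given here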
[20] = biological target: E3 ubiquitin-protein ligase XIAP (Homo sapiens) (UniProt P98170); assay: XIAP binders, primary screen, biophysical, small-molecule microarray, fluorescence 635 nm (AID 1181); conditions: small-molecule microarray binding, higher = more signal;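 note: score merges 667 nm emission and signal to noise over triplicate slides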
E3 ubiquitin-protein ligase XIAP (Homo sapiens), sequence (P98170 whole entry, looked up): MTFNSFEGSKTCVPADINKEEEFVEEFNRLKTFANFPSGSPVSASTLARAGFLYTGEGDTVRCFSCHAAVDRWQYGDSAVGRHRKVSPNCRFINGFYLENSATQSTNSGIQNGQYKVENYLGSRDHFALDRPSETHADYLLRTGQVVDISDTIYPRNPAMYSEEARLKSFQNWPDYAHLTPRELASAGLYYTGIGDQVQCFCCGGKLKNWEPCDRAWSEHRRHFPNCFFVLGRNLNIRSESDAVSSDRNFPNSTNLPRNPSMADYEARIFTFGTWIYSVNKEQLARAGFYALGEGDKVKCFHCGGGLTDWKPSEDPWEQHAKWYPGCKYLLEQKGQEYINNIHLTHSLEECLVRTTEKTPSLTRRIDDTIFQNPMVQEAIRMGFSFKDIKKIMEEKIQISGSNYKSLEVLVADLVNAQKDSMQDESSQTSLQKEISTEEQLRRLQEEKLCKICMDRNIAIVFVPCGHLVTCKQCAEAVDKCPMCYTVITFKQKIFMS

| SMILES | z-score [1] | z-score [2] | z-score [3] | z-score [4] | z-score [5] | z-score [6] | z-score [7] | z-score [8] | z-score [9] | z-score [10] | z-score [11] | z-score [12] | z-score [13] | composite z-score [14] | z-score [15] | z-score [16] | z-score [17] | z-score [18] | z-score [19] | composite z-score [20] |
| --- | --- | --- | --- | --- | --- | --- | --- | --- | --- | --- | --- | --- | --- | --- | --- | --- | --- | --- | --- | --- |
| COc1ccc([C@H]2OC[C@@H]3CCC(=O)N32)cc1 | -0.245 | -0.315 | -0.0392 | -0.804 | 0.502 | 0.0252 | -0.139 (inactive) | -0.225 | -0.1 | 0.109 (inactive) | 0.219 | 0.242 (inactive) | 0.526 (inactive) | -0.0915 (inactive) | -0.133 (inactive) | 0.189 (inactive) | 0.905 (inactive) | 0.593 (inactive) | 0.131 | -0.199 |
| CC1CC/C=C\[C@H]2OC34C=CCN(c5ccc6ccccc6c5)C(=O)[C@H]3N(CCO)C(=O)[C@@H]4C2C(=O)O1 (stereo not given in full) | -0.099 | 0.428 | -0.303 | 1.01 | -0.36 | -0.438 | -0.55 (inactive) | -0.0138 | 1.19 | -0.573 (inactive) | -0.854 | -0.635 (inactive) | -1.03 (inactive) | -0.509 (inactive) | 0.826 (inactive) | -0.471 (inactive) | -0.726 (inactive) | -0.867 (inactive) | 0.0886 | 0.0728 |
| COCCOC(=O)N1C(=O)[C@@]2(c3cc(C#CCCO)ccc31)[C@H](c1ccc(OCCO)cc1)N1[C@H](c3ccccc3)[C@H](c3ccccc3)OC(=O)[C@H]1[C@@H]2C(N)=O | 0.617 | 0.435 | 1.35 | -0.109 | -0.804 | -0.72 | -0.456 (inactive) | -0.899 | -0.0462 | 0.215 (inactive) | -0.569 | 1.67 (inactive) | -0.371 (inactive) | 0.561 (inactive) | 0.449 (inactive) | 3.69 (inactive) | 0.315 (inactive) | 0.399 (inactive) | -0.103 | -0.192 |
| O=C1NC(=O)C2C1C=CC(C(O)c1ccc(I)cc1)N2Nc1ccc(Cl)cc1Cl (stereo not given) | -0.519 | 0.53 | -0.363 | -3.83 | -4.06 | -2.51 | -1.25 (inactive) | -0.984 | -1.09 | -1.59 (inactive) | -1.99 | -15.1 (active) | -0.177 (inactive) | -1.4 (inactive) | 2.06 (inactive) | -4.5 (inactive) | 0.163 (inactive) | -0.186 (inactive) | -0.137 | -0.108 |
| CS(=O)(=O)CCOC(=O)C1=CC(CCCO)=CC(c2ccc(CN3CCCC3)cc2)N(Cc2cccc(OC(F)(F)F)c2)C=C1C(=O)OCCS(C)(=O)=O (stereo not given) | 0.75 | 0.309 | 1.81 | -1.46 | -0.697 | 3.78 | -0.168 (inactive) | -0.661 | -0.935 | 0.516 (inactive) | -0.207 | -3.9 (inactive) | -0.527 (inactive) | -1.03 (inactive) | 1.24 (inactive) | 1.01 (inactive) | 0.669 (inactive) | 0.399 (inactive) | 0.0703 | -0.24 |
| COC(=O)C(CC#Cc1ccc2c(c1)[C@]1(C(=O)N2)[C@H](c2ccc(O)cc2)N2[C@H](c3ccccc3)[C@H](c3ccccc3)OC(=O)[C@H]2[C@@H]1C(=O)N1CCN(c2ncccn2)CC1)C(=O)OC | -0.112 | -0.274 | 0.9 | -2.43 | -4.48 | -0.758 | 0.999 (inactive) | -1.07 | -2.02 | -0.558 (inactive) | -0.0862 | 0.238 (inactive) | -1.02 (inactive) | 0.0817 (inactive) | 0.847 (inactive) | 0.849 (inactive) | 0.551 (inactive) | 0.769 (inactive) | -3.92 | -0.0668 |
| O=C1NC(=O)C2C1C=CC(C(O)c1ccc(I)cc1)N2Nc1ccccn1 (stereo not given) | -0.0915 | -0.891 | -0.145 | -0.619 | -0.566 | -1.35 | -0.47 (inactive) | 0.537 | -0.0562 | -0.107 (inactive) | -1.45 | -0.27 (inactive) | -0.766 (inactive) | 0.309 (inactive) | 1.48 (inactive) | 0.275 (inactive) | -0.062 (inactive) | -0.495 (inactive) | -1.01 | 0.189 |
| C=C(CCCC)C(=O)CC[C@@H](OC(C)=O)c1ccc(CO)o1 | -0.779 | 0.37 | -0.293 | 0.0178 | -0.878 | -0.885 | 0.352 (inactive) | 0.703 | -0.179 | -0.0655 (inactive) | 0.519 | -12.9 (active) | 0.292 (inactive) | -8.56 (active) | 1.27 (inactive) | -0.944 (inactive) | 0.435 (inactive) | 0.339 (inactive) | 0.624 | 0.151 |
